Most compounds without a hit are left out; they make up all but 3.6% or so of the library.
FUS yeast rescue – rescues growth of FUS-expressing yeast; hit rate 0.24% among 390,000; S. cerevisiae FUS-expressing, growth rescue, OD600, 24 h; AID 1347120; Potency, µM (series often up to 76.6 µM), most hits filed as activators; note: nearly all actives have a fitted effect of over 55% in size
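Yeast expressing FUS under galactose induction, OD 0.005 in 2% galactose medium; compounds in a dilution series, 24 h at 30C. Growth rescue by absorbance at 600 nm; CP55940 positive control, DMSO negative.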
Mm-Cpn inhibitor – blocks the Methanococcus maripaludis chaperonin Mm-Cpn; AID 504842; purified Mm-Cpn ATPase, ADP Transcreener TR-FRET; hit rate 0.031% among 330,000; Potency, µM (highest dose often 76.9 µM), actives largely listed as inhibitors; note: nearly all actives have a fitted effect of over 80% in size
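TR-FRET (320 nm excitation; 590 and 665 nm emission) reports ADP made from 10 uM ATP by 25 nM enzyme; compounds were preincubated 10 min, reaction run 30 min, both at 37°C.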
TDP-43 yeast inh – rescues yeast growth from TDP-43 toxicity; TDP-43 expressing yeast growth rescue, BacTiter-Glo, 24 h; Potency, µM (titrated, usually from 46.1 µM), actives largely listed as activators; hit rate 1.8% among 410,000; note: nearly all actives have a fitted effect of over 50% in size
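Yeast cells expressing TDP-43 under galactose induction are exposed to compounds for 24 hr at 30 deg C. BacTiter-Glo luminescence measures growth, so protective compounds score as activators.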
Abeta yeast res – A-beta toxicity reversal in yeast; hit rate 0.063% among 410,000; Potency, µM (series often up to 46.1 µM), hits mostly activators; yeast expressing A-beta42, growth rescue, OD600, 48 h; response scale: 0% DMSO, 100% iron-clioquinol control; note: nearly all actives have a fitted effect of over 55% in size
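Yeast growth medium received pinned compounds, then yeast cells expressing toxic A-beta were added; plates incubated at 30 C for 48 hr. Growth read as absorbance at 600 nm, normalized to DMSO and equimolar FeCl3 plus clioquinol controls.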
aSyn yeast inh – rescues yeast growth from alpha-synuclein toxicity; Yeast expressing alpha-synuclein, growth rescue, BacTiter-Glo, 24 h; Potency, µM (top dose mostly 46.1 µM), usual class: activators; hit rate 0.14% among 370,000; AID 652106; note: nearly all actives have a fitted effect of over 65% in size
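Readout is rescue of growth in alpha-synuclein-expressing yeast, so inhibitors of toxicity appear as activators. Growth after 24 hr at 30 deg C in galactose medium is quantified by luminescence.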
ClpP mod – qHTS Assay for Activators of ClpP; ATP-dependent Clp protease proteolytic subunit (Bacillus subtilis (strain 168)), P80244; purified B. subtilis ClpP, FRET peptide cleavage, 20 min; Potency, µM (highest dose often 57.5 µM); hit rate 1.9% among 340,000; AID 651965, 2013; active = well fitted falling curve with a large enough effect; inconclusive = small, poorly fitted or top-dose-only effect; inactive = no such curve, though single readings can be large or run the other way; note: the source files actives as falling curves though it sought activators and does not explain the sign; nearly all actives have a fitted effect of over 65% in size
Target sequence (P80244 whole entry, looked up): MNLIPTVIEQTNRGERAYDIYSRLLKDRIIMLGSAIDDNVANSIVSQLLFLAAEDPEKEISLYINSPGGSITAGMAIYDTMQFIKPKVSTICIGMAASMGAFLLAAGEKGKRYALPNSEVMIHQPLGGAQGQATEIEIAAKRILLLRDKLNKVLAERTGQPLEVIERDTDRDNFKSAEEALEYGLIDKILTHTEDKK
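FRET quenching reversal measured ClpP activation: 10 microg/mL B. subtilis ClpP at pH 8 with the FRET-FV decapeptide, read at 430 nm after 320 nm excitation. The 20-min minus 0-min signal was scaled between DMSO/no-enzyme wells and ADEP (5.8 microM final).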
Numbers stand for hits; – = inactive; ? = inconclusive; · = not tested or not shown; [ ] = another dose, or the depositor's remark. Unless noted, calls come from the whole dose curve; as a rule, active = well fitted curve in the direction sought with a large enough effect; inconclusive = small, poorly fitted or top-dose-only effect, or another doubt; inactive = no such curve, though single readings can be large; an effect the other way counts as inactive or inconclusive.

SMILES | FUS yeast rescue | Mm-Cpn inhibitor | TDP-43 yeast inh | Abeta yeast res | aSyn yeast inh | ClpP mod
COc1cc(OC)cc(C(=O)Nc2nc3ccc(S(C)(=O)=O)cc3s2)c1 | – | – | – | – | – | ·
COc1cc(/C=N/NC(=S)NC2CC3CCC2C3)ccc1O (centres undefined) | – | – | 22µM | 11µM | – | –
COc1cccc(Cn2cccc(NC(=O)Nc3cccc(C#N)c3)c2=O)c1 | – | – | – | – | – | 28µM
COc1ccc(NC(=O)N(C)C[C@H]2Oc3ccc(NC(=O)Nc4ccc(C(F)(F)F)cc4)cc3C(=O)N([C@H](C)CO)C[C@@H]2C)cc1 | 35.5µM | – | – | – | – | –
Cc1c(C(=O)O)oc2c3c(ccc12)OCCO3 | · | – | – | – | – | 18µM
COc1ccc(-c2nc(C)c(CCNC(=O)C(=O)Nc3ccccc3C#N)s2)cc1OC | – | · | – | – | – | –
O=C(NCc1ccccc1)c1nc(S(=O)(=O)Cc2ccccc2)ncc1Cl | – | – | 10µM | – | – | –
CCNc1nc(NCC)nc(OCCOC(=O)c2ccccc2)n1 | – | – | ? | – | – | –
Cc1ccc(Nc2nc(CSc3nnc(-c4cccnc4)n3-c3ccccc3C)cs2)cc1 | ? | – | – | – | – | 28µM
Cc1cccc(C)c1NC(=O)C(c1ccccc1)n1c(=O)c(-c2cc3ccccc3[nH]2)nc2ccccc21 (centres undefined) | – | · | ? | ? | – | –
Cc1ccc(C)c(N2CCN(C(=O)c3cc4sccc4n3C)CC2)c1 | ? | – | – | – | – | –
CC(C)(C)NC(=O)C(c1cccnc1)N(C(=O)c1cnc[nH]1)c1ccc(C(C)(C)C)cc1 (centres undefined) | – | · | · | · | · | ·
COC(=O)c1ccc(Cn2nc([N+](=O)[O-])c(Br)c2C)cc1 | – | – | 14µM | ? | ? | ·
COc1ccc(-c2ccc(-c3noc(C)n3)c(OC)n2)cc1 | – | – | – | – | – | 14µM
Cc1nn(CCCC(=O)Nc2cc(Oc3ccccc3)cc([N+](=O)[O-])c2)c(C)c1[N+](=O)[O-] | – | – | – | – | – | 25µM
CS(=O)(=O)c1ccc(C(=O)OCC(=O)N2CCCC2)cc1[N+](=O)[O-] | · | · | · | · | – | –
CC(C)(C)NC(=O)CSc1nc2ccc(Nc3nc(N4CCOCC4)nc(N4CCOCC4)n3)cc2s1 | – | – | 11.2µM | – | ? | –
Cc1ccccc1-c1noc(-c2ccccc2OCC(=O)Nc2cccc([N+](=O)[O-])c2)n1 | – | · | – | – | · | –
O=C1CC(c2ccccc2)Cc2[nH]c(=O)c(C(=O)O)cc21 (centres undefined) | · | · | · | · | – | –
CCc1c(C2(O)CCCCC2)[nH]c2cc(C(F)(F)F)ccc12 | – | – | ? | – | – | ?
O=C(Nc1ccccc1)c1sc(Cl)nc1-c1ccccc1 | – | ? | – | – | – | –
COc1ccc(N2C(=O)c3ccccc3NC2c2ccc(OC)c(Cn3nnc4ccccc43)c2)cc1 (centres undefined) | · | – | – | – | – | 31.6µM
Cc1cccc(N2C(S)=C(C#N)C(=O)NC2c2ccco2)c1 (centres undefined) | – | – | –[0.397 µM] | – | – | ·
O=C(NC12CC3CC(CC(C3)C1)C2)c1ccc(Br)o1 | – | – | – | – | – | ·
Cc1cccc(OCC(=O)Nc2ccc3c(c2)nc(CCNC(=O)c2ccco2)n3C)c1 | – | · | – | – | · | –
SMILES | FUS yeast rescue | Mm-Cpn inhibitor | TDP-43 yeast inh | Abeta yeast res | aSyn yeast inh | ClpP mod
O=C(CSCC(=O)N1CCCCC1)Nc1nc(-c2cccs2)cs1 | – | – | 32µM | – | – | –
CC1(Cc2ccc(Cl)cc2)C(=O)Nc2c(Cl)cccc21 (centres undefined) | – | · | ? | – | 5µM | –
Cc1nnc(SCc2ccc(C(=O)Nc3cc(Cl)ccc3C)cc2)s1 | – | – | 10µM | – | – | –
O=C(COC(=O)C1(c2ccccc2F)CCCC1)NCc1ccc2c(c1)OCO2 | · | – | 16µM | – | – | –
O=c1[nH][nH]c2c1C(c1ccc(F)cc1)OC(CCc1ccccc1)C2 (centres undefined) | – | · | 20µM | – | – | –
O=C(Nc1cccc(-c2nc3ncccc3o2)c1)c1cc2ccccc2o1 | – | – | ? | – | – | –
COc1ccc(NC(=O)c2cc(-c3ccc(F)cc3OC(C)C)n[nH]2)cn1 | – | · | – | – | – | –
N/C(=N\OC(=O)CCC1CCCCC1)c1cccnc1 | – | – | 13µM | – | – | –
Cc1ccc(CNC(=O)Cn2cc(S(=O)(=O)Cc3ccccc3F)c3ccccc32)cc1 | – | · | – | – | · | –
COc1cc(/C=C/C(=O)c2ccc3c(c2)OCCO3)cc(OC)c1OC | – | – | ? | – | – | –
CCCNC(=S)N(Cc1ccccc1)Cc1nc2ccccc2c(=O)[nH]1 | · | – | – | – | – | 28µM
Cc1ccc(C2=CC(=O)C[C@H](c3ccc4c(c3)OCO4)C2)cc1 | – | – | 13µM | – | – | –
N/C(=N\OC(=O)CC1CCCCC1)c1ccc([N+](=O)[O-])cc1 | · | – | 18µM | – | – | –
O=C(CSc1ccc(Cl)cc1)N/N=C/c1ccc([N+](=O)[O-])o1 | – | – | 12.6µM | – | – | –
N#C/C(=C/c1ccc(N2CCCCCC2)o1)c1ccc(Cl)cc1 | 22µM | – | – | – | – | –
COc1ccccc1NC(=O)Cn1nc(-c2ccc(Cl)cc2)c2ccccc2c1=O | – | – | – | – | – | –
Cc1cccc(C=Nc2ccc3c4c(cccc24)CC3)c1O | · | – | – | – | – | 16µM
CCOC(=O)N1CCN(C(=O)C[C@@H]2C[C@@]3(C(=O)OCC)CCC=C3N(Cc3ccccc3)C2=O)CC1 | – | · | – | – | – | –
Cc1ccc(S(=O)(=O)N2CCN(C(=O)Cc3ccccc3)CC2)cc1C | – | – | – | – | – | –
COC(=O)c1ccc(OCC2c3cc(OC)c(OC)cc3CCN2C(=O)COc2ccc(Cl)cc2)cc1 (centres undefined) | – | · | – | – | ? | –

Screening data: PubChem BioAssay, National Center for Advancing Translational Sciences (NCATS)
